Screening results (PubChem)
RGS12 GoLoco inh = blocks human Gai1 binding to RGS12 GoLoco peptide, red readout | Gai1:RGS12 GoLoco peptide FP, rhodamine, 10 min | Potency, µM (top dose mostly 61.6 µM), inactives show at the top dose activity, negative = inhibition, usual class: inhibitors | actives 0.44% (n = 230,000) | AID 880; active = well fitted inhibition curve with a large enough effect, not every such curve was filed as active; inactive = no such curve, though single readings can be large or run the other way; note: potency is the fitted concentration of half-maximal effect; nearly all actives have a fitted effect of over 30% in size
Target sequence (P63096 whole entry, looked up): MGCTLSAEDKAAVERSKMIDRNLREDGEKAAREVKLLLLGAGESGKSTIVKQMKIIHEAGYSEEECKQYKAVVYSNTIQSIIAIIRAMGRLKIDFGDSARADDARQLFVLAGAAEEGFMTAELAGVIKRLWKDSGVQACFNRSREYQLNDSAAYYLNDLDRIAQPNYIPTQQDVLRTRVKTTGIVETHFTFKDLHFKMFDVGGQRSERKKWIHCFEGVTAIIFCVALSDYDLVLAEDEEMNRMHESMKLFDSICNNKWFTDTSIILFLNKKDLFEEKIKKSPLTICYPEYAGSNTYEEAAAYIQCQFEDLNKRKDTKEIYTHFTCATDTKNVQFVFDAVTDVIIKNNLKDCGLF
Coupling enz = counter-screen for Giardia aldolase inhibitors: coupling enzyme system; AID 2472; actives 0.67% (n = 290,000); activity change, negative = inhibition, % at 58.2 µM, hits read low; coupling enzyme system counterscreen, AmpLite Red fluorescence; in the data active = activity change below about -30%
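Activity here indicates interference with the coupling reaction, not aldolase inhibition. Compounds at 57.5 uM final met coupling enzymes for 10 min at RT; substrate and AmpLite Red detection followed, with a 525/598 nm fluorescence read after 20 min.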
TexasRed fluor = alters Texas Red total fluorescence, flagging assay interference. TRb/SRC2 Texas Red total fluorescence interference. Potency, µM (top dose mostly 106 µM), without a hit: at the highest dose fluorescence change, negative = quenching. actives 0.29% (n = 280,000). AID 1479; active = well fitted curve in either direction with a large enough effect; inconclusive = small, poorly fitted or top-dose-only effect; note: potency is the fitted concentration of half-maximal effect
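Human TRβ ligand-binding domain (0.6 uM) and Texas Red SRC2 peptide (20 nM) in Tris buffer with 1 uM T3 and 5% DMSO were incubated with pinned compound for 5 hr at ambient temperature. Total fluorescence was computed as S + 2P (555/632 nm).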
TRb-SRC2 inh = inhibitors of human thyroid hormone receptor beta-SRC2 interaction; P10828; TRbeta-SRC2 peptide binding, fluorescence polarization; receptor liganded with 1 µM T3; Potency, µM (series often up to 106 µM), inactives show at the highest dose activity change, negative = inhibition, usual class: inhibitors; actives 0.065% (n = 280,000); active = well fitted inhibition curve with a large enough effect; inconclusive = small, poorly fitted or top-dose-only effect, or effect the other way;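 note: potency is the fitted concentration of half-maximal effect; plate controls were bound peptide for no effect and peptide without receptor for full effect; nearly all actives have a fitted effect of over 50% in size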
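Each compound concentration gave % activity, normalized to unbound and bound Texas Red SRC2 controls, from polarization read after 5 hr ambient incubation with T3-loaded human TRb LBD.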
* = called active by the depositor; ? = inconclusive; nt = no result shown; ! = a repeat was not active; [ ] = dose if it differs, or a comment. An excerpt weighted towards active compounds, which were near 0.93% of everything screened. Unless noted, % is set by controls: 0 for no effect and ±100 for the full control effect.

SMILES	RGS12 GoLoco inh	Coupling enz	TexasRed fluor	TRb-SRC2 inh
CCn1cc(S(=O)(=O)c2cccc(Cl)c2)c(=O)c2cc(F)c(N3CCN(c4ccccc4)CC3)cc21	nt	nt	6%	5%
Cc1ccc(C2C3=C(CC(C)(C)CC3=O)NC3=C2C(=O)c2ccccc23)cc1 (configuration not stated)	26%	-13	-3%[53 µM]	3%[53 µM]
O=C1C(N2CCOCC2)=C(n2nnc3ccccc32)C(=O)c2ccccc21	1%	-41*	-10%	?
Cc1cc(=O)n(CC(C)C)c(O)c1C#N	9%	-33*	3%	?
CN1CCN(C(=S)C(=O)Nc2ccc(Br)cc2)CC1	-6%	-37*	0%	-7%
C=CCn1c(NS(=O)(=O)c2ccccc2)c(S(=O)(=O)c2ccc(C)cc2)c2nc3ccccc3nc21	4%	-59*	-2%	-11%
CC1(C)C=C2C(=NN(c3ccccc3)C(N)=C2C#N)CO1	nt	-62*	nt	nt
O=S(=O)(Nc1cc(Sc2ncn[nH]2)c(O)c2ccccc12)c1ccccc1	-20%	-55*	-13%	?
CCO/C=C1/C(=O)N(Cc2ccccc2)C(=O)c2ccccc21	-9%	-44*	-3%	4%
CC1=CC(=O)C(C(C)C)=C/C1=N/OS(=O)(=O)c1ccccc1	6%	-73*	-4%	3%
c1cc2cn[nH]c2cc1NC1CCCCCC1	-31%	-67*	-2%	-16%
NCCC[C@@H](CC(=O)N[C@@H]1CCNC[C@H]1C(=O)N[C@H](CC(=O)N[C@@H](CCC(=O)O)CC(=O)O)Cc1ccccc1)NC(=O)C[C@H](Cc1c[nH]c2ccccc12)NC(=O)[C@@H]1CCCC[C@H]1N	20µM*	1	-1%	0%
COc1cccc(CNC(=O)c2cc3c(s2)-c2c(C)cccc2OC3)c1	nt	nt	-15%	9%
COc1ccc([N+](=O)[O-])cc1/C=N/NC(=O)/C(=C\c1cccs1)NC(=O)c1ccccc1	1%	-42*	2%	7%
Cc1ccc(NC(=S)Nc2ccc3cn[nH]c3c2)cc1	21%	-8	0%	-7%
C=CCOc1ccc(CNc2ccc3[nH]c(=O)[nH]c3c2)cc1OCC	7%	3	-3%	-2%
CC1(OC(=O)C2CCCC2)C(=O)C=C2C=C(c3ccsc3)N(CCN3CCOCC3)C=C2C1=O (configuration not stated)	-3%[14.2 µM]	-44*	-1%[11.2 µM]	1%[11.2 µM]
Cc1ccc(NC(=O)CSc2ncc(S(=O)(=O)c3ccccc3)c(=O)[nH]2)cc1C	5%	2	0.0003µM*[quencher]	-22%[53 µM]
CCCCC#Cc1nc(N)c2ncn([C@@H]3O[C@H](C(=O)NCC)[C@@H](O)[C@H]3O)c2n1	14%	nt	1%	3%
O=C(Nc1ccccc1N1CCCCC1)c1ccc(-c2cccc(Cl)c2)o1	12%	-5	0%	10%
O=C(Cn1c(=O)oc2cc(S(=O)(=O)N3CCCCC3)ccc21)Nc1cccc(Cl)c1	nt	nt	?	-6%
CC(NC(=O)Cc1ccccc1)c1ccccc1 (configuration not stated)	nt	1	nt	nt
COc1ccc(C2=NN(C(C)=O)C(c3cn(-c4ccccc4)nc3-c3cccs3)C2)cc1 (configuration not stated)	nt	nt	-1%	2%
O=C=NCCCCCCN=C=O	nt	nt	-4%[201 µM]	-1%[201 µM]
CC(=O)N1C(=O)/C(=C2\SC(=S)N(c3c(C)n(C)n(-c4ccccc4)c3=O)C2=O)c2ccccc21	-2%	-40*	3%	5%
SMILES	RGS12 GoLoco inh	Coupling enz	TexasRed fluor	TRb-SRC2 inh
COC(=O)c1cc2sccc2n1CC(=O)Nc1ccc(C)cc1C	nt	nt	-18%	-2%
CCCS(=O)(=O)N1CC(=O)N(c2ccc(Cl)cc2C)C(C)(C(=O)NC2CCCC2)C1 (configuration not stated)	nt	nt	28µM*[quencher]	-5%
Cc1cccc(CS(=O)(=O)CC2Nc3ccc(C(=O)NCc4ccccc4Cl)cc3NC2=O)c1 (configuration not stated)	nt	nt	-2%	-1%
Cc1[nH][nH]c(=O)c1C(c1ccc(-c2ccc(Cl)c(C(=O)O)c2)o1)c1c(C)[nH][nH]c1=O	-7%	-48*	-2%	-26%
CCOC(=O)C1CCN(C(=O)c2c(C)oc3c2C(=O)c2ccccc2C3=O)CC1	-2%	-47*	-2%	3%
CCN(CC)S(=O)(=O)c1cccc(C(=O)N/N=C/c2cccc(O)c2O)c1	-4%	-52*	-6%	-5%
S=C(NCc1ccccc1)Nc1cccc2cnccc12	nt	-9	nt	nt
C=CC1=C(C)C2=NC1=CC1=NC(=CC3=NC(=CC4=NC(=C2)C(C)=C4CCC(=O)O)C(CCC(=O)O)=C3C)C(C=C)=C1C.[Zn]	5.6µM*	-14	28µM*[fluorescent]	13µM*
CC(C)NC[C@@H](O)c1ccc(O)c(O)c1	-24%	-31*	-6%	1%
Cc1cccc(NC(=O)CN2C(=O)CCc3ccccc32)c1C	nt	nt	11µM*[quencher]	-16%
Cc1cccc(NC(=O)c2cnc3sc(N4CCCC4)nn3c2=O)c1C	nt	nt	0%	-4%
c1coc(-c2nc(-c3ccco3)c(-c3ccco3)nc2-c2ccco2)c1	24%	-14	13µM*[quencher]	20%
COc1ccc(N=Nc2nc3cc(Br)c(Br)cc3n2C)c(OC)c1	1.6µM*	-20	0%	9%
CCOC(=O)/C=C(\C)Sc1cc(=O)oc2ccccc12	5%	1	4%	7%
Cc1ccc2c(c1Br)C(O)(CC(=O)c1ccc(F)cc1)C(=O)N2 (configuration not stated)	nt	nt	-3%	6%
Cc1ccc2c3c(cccc13)-c1ccccc1C2=O	13%	-5	3%	1%
CCOC(=O)c1sc(Nc2nc3cc4c(cc3s2)OCO4)cc1C	29%	-1	0.32µM*[quencher]	2%
Nc1nc(C(=O)O)c(N=Nc2ccccc2)c(=O)[nH]1	6%[14.2 µM]	nt	nt	nt
O=C(Nc1cccc(C(F)(F)F)c1)C1CCCN(c2ncccn2)C1 (configuration not stated)	2%	-13	-4%	-1%
O=c1[nH]c(=O)c2[nH]cnc2[nH]1	nt	nt	-1%[201 µM]	5%[201 µM]
Cn1cc(S(=O)(=O)c2cccc(Cl)c2)c(=O)c2cc(F)c(N3CCN(c4ccccc4)CC3)cc21	nt	nt	158µM*[quencher]	-30%
O=C(N/N=C/c1ccc(F)cc1)c1cc(-c2ccco2)nc2ccccc12	9%	-10	32µM*[quencher]	3%
CCOC(=O)/C=C(\C)Sc1cc(O)c2ccccc2c1O	-35%	-86*	-1%	-4%
Cc1ccc(C)n1-c1ccc(N(C)C)cc1	-20%	-30*	6%	-6%
CN(C)c1cc(N/N=C\c2ccccc2)nc(N(C)C)n1	2%	-39*	0%	-18%
SMILES	RGS12 GoLoco inh	Coupling enz	TexasRed fluor	TRb-SRC2 inh
CC1=NN(c2cccc(F)c2)C(=O)/C1=C/c1ccc(N(C)C)cc1	nt	2	nt	nt
Nc1ccc(C(=O)OCC(=O)N2CCc3ccccc3C2)cc1[N+](=O)[O-]	1%	1	-1%	-11%
CCOc1ccc(NS(=O)(=O)c2ccc3c(c2)NC(=O)CCS3)cc1	nt	nt	-3%	2%
COCCCN=C(c1ccco1)n1c(=S)nc(-c2ccco2)n(CCCOC)c1=S	16%	-33*	-3%	-1%
CC1(C)Oc2ccc3ccc(=O)oc3c2-c2cnoc21	10µM*	3	-3%	7%
C[N+]1(CCCCSc2ccc(O)cc2)CCCCC1	0.63µM*	2	0%	-4%
Nc1ccc(C(=O)OCC(=O)N2CCN(C(=O)c3ccco3)CC2)cc1[N+](=O)[O-]	-10%	6	0.16µM*[quencher]	-12%
Cc1cc(NC(=O)COc2ccc(Cl)cc2Cl)n(-c2ccccc2)n1	-2%	3	-3%	-11%
CCc1nn2c(-c3ccccc3OC)ccnc2c1-c1ccccc1	nt	nt	-1%	6%
Cc1cc2c(cc1S(=O)(=O)N(CCN(C)C)Cc1ccco1)OCC(=O)N2	nt	nt	-3%	-4%
COc1ccc(/C=C(/C(=O)c2ccc(Cl)cc2Cl)n2cncn2)cc1	3%	0	0%	0%
